From PubChem BioAssay (NCATS) come the findings set out here.

Assay [1] deals with Rap guanine nucleotide exchange factor 3 (Homo sapiens) (UniProt O95398). Nature of the assay: Confirmatory qHTS for antagonist of cAMP-regulated guanine nucleotide exchange factor 3 (EPAC1) (AID 1645880). Further: nearly all actives have a fitted effect of over 55% in size. Further: potency means the concentration at half of the fitted maximal effect. As to conditions: EPAC1 Rap1B-BODIPY-GDP exchange, fluorescence; series mostly up to 115 µM. Summed up: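 Released BODIPY-GDP fluoresces less than Rap1-bound BODIPY-GDP; the signal is followed at 480/540 nm at 5-min intervals over 30 min, after 5 min at room temperature. Reactions contain 100 nM EPAC1, 250 nM RAP1B-BODIPY-GDP and 50 uM GDP; results are normalized to ATA and DMSO.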
Background: qHTS replaces the single test concentration by a dilution series.

Assay [2] shares this target. Kind of assay: Confirmatory qHTS for agonist of cAMP-regulated guanine nucleotide exchange factor 3 (EPAC1) (AID 1645881).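 Further: EPAC1 catalysed release of BODIPY-GDP from Rap1B seen as fluorescence loss; 100% = effect of cAMP agonist control; nearly all actives have a fitted effect of over 75% in size.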 To be noted: EPAC1 Rap1B BODIPY-GDP exchange fluorescence; series mostly up to 154 µM.
For assay [3], the target named is Rap guanine nucleotide exchange factor 4 (Homo sapiens) (UniProt Q8WZA2). Nature of the assay: Confirmatory qHTS for agonist of cAMP-regulated guanine nucleotide exchange factor 4 (EPAC2) (AID 1645884).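 Further: nucleotide exchange releases bodipy-GDP from Rap1 and this lowers its fluorescence; on the % scale 0 is the no-effect control and ±100 the full control effect; nearly all actives have a fitted effect of over 65% in size.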 As to conditions: EPAC2 GEF activity, Rap1B-BODIPY-GDP fluorescence; series mostly up to 154 µM.
The target is the same in assay [4]. Kind of assay: Confirmatory qHTS for antagonist of cAMP-regulated guanine nucleotide exchange factor 4 (EPAC2) (AID 1645885). Further: potency means the concentration at half of the fitted maximal effect; nearly all actives have a fitted effect of over 25% in size. As to conditions: EPAC2 Rap1B-BODIPY-GDP exchange fluorescence, biochemical; series mostly up to 114 µM.
The target in assay [5] is Catechol O-methyltransferase (Homo sapiens) (UniProt P21964). Kind of assay: Confirmatory Screen for Target Class Profiling of Small Molecule Inhibitors of Methyltransferases (AID 1745852; calls by dose curve; further: potency means the concentration at half of the fitted maximal effect). To be noted: MTase-Glo luminescence, SAH detection, recombinant enzyme; measured here: COMT max response; stronger effect = lower value.
Assay [6] concerns the target Guanidinoacetate N-methyltransferase (Homo sapiens) (UniProt Q14353). The assay is described as above. To be noted: MTase-Glo luminescence, SAH detection, recombinant enzyme; activity change, negative = inhibition: at 57.3 µM (top of the series).
In assay [7] the target is Nicotinamide N-methyltransferase (Homo sapiens) (UniProt P40261). Described as above. As to conditions: MTase-Glo luminescence, SAH detection, recombinant enzyme; measured here: NNMT max response; stronger effect = lower value.
Assay [8] concerns the target Phenylethanolamine N-methyltransferase (Homo sapiens) (UniProt P11086). The description is as above. To be noted: MTase-Glo luminescence, SAH detection, recombinant enzyme; measured here: PNMT max response; stronger effect = lower value.
Assay [9] can be described thus: Primary qHTS for inhibitors of nuclear receptor binding SET domain protein 2 (NSD2) in an isogenic RCH-ACV NSD2 p.E1099K mutant (9B) (AID 1645876). Further: nearly all actives have a fitted effect of over 70% in size. Further: potency means the concentration at half of the fitted maximal effect. To be noted: RCH-ACV NSD2 E1099K (9B) viability, CellTiter-Glo, 72 h; series mostly up to 44.9 µM.
A short description of assay [10]: Primary qHTS for inhibitors of nuclear receptor binding SET domain protein 2 (NSD2) in an RCH-ACV wild type WT cells (2C) (AID 1645877). Further: nearly all actives have a fitted effect of over 70% in size. Further: potency means the concentration at half of the fitted maximal effect. As to conditions: RCH-ACV (leukaemia line) NSD2 WT (2C) viability, CellTiter-Glo, 72 h; series mostly up to 44.9 µM.

Several values for one entry are separate records, joined by “and”; a condition that tells them apart may be missing. Equal values may be shown once. Results filed as inconclusive are left out. Activity calls are given as the source filed them. Unless noted, the call rests on the fitted dose curve; in most records, active means well fitted curve in the direction sought with a large enough effect; inconclusive means small, poorly fitted or top-dose-only effect, or another doubt; inactive means no such curve, though single readings can be large; an effect the other way counts as inactive or inconclusive.

Rap guanine nucleotide exchange factor 4 (Homo sapiens), sequence (Q8WZA2 whole entry, looked up): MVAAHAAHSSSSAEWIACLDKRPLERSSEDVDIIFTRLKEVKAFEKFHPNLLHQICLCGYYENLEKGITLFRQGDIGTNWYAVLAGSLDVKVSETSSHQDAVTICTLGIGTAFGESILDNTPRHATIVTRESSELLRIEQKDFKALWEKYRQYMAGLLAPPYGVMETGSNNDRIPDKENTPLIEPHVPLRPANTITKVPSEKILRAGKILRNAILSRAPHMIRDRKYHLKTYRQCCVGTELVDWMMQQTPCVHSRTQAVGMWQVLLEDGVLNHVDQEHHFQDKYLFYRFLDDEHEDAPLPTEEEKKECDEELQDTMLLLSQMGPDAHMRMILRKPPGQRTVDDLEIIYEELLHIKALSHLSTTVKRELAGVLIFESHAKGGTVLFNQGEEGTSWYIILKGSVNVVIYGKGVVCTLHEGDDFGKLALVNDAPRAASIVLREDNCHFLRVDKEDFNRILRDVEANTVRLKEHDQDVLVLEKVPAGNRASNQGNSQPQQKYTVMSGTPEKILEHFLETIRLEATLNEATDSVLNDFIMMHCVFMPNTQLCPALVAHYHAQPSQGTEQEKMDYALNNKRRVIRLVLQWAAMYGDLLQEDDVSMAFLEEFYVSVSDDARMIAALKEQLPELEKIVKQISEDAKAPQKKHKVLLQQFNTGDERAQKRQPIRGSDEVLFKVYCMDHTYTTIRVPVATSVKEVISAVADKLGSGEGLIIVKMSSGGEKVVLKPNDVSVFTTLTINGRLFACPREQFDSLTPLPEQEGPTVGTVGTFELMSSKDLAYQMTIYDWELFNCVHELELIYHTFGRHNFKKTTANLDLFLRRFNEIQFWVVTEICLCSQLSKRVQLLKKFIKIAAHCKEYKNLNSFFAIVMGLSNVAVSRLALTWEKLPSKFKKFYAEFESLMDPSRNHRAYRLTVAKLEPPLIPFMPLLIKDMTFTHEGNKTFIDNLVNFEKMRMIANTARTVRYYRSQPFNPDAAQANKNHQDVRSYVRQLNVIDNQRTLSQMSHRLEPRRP
Rap guanine nucleotide exchange factor 3 (Homo sapiens), sequence (O95398 whole entry, looked up): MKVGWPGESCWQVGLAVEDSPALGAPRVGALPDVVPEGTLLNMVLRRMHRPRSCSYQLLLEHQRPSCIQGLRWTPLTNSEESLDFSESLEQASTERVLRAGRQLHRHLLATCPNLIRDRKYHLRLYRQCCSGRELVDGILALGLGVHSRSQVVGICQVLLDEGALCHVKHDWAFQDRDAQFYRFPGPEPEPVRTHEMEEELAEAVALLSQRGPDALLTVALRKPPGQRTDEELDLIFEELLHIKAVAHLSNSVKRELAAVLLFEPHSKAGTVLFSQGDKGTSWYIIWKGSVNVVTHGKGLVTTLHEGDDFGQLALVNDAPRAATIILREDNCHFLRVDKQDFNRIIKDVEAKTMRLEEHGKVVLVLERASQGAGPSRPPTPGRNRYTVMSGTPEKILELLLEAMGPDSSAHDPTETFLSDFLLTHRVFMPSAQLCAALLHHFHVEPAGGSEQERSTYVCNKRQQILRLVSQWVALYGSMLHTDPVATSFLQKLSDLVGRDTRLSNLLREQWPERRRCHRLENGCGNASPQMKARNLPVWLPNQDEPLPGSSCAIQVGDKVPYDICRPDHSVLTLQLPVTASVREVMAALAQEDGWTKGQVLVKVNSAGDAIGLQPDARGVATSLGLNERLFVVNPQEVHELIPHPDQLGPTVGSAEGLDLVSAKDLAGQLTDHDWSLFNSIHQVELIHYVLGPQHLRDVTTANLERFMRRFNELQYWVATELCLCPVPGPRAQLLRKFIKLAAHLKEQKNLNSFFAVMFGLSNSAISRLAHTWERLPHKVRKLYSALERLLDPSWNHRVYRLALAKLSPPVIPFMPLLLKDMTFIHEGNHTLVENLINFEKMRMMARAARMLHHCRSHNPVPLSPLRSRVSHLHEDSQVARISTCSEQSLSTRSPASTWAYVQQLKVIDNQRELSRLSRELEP
Phenylethanolamine N-methyltransferase (Homo sapiens), sequence (P11086 whole entry, looked up, the tested form may be a part): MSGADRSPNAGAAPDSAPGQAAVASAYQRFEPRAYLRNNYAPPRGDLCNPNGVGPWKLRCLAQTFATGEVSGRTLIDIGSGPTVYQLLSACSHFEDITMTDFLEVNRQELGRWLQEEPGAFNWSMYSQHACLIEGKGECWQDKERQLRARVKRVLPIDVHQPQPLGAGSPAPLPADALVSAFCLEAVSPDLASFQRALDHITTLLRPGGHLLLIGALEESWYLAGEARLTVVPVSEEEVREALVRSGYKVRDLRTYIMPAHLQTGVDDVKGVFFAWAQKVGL
Catechol O-methyltransferase (Homo sapiens), sequence (P21964 whole entry, looked up): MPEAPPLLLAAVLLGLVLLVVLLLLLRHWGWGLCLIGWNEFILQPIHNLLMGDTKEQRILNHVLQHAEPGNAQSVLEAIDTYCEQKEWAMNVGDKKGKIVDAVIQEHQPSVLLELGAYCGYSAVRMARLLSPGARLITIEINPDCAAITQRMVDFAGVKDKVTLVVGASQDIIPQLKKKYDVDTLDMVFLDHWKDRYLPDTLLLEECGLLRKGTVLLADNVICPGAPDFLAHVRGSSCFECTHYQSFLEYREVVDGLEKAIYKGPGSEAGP
Nicotinamide N-methyltransferase (Homo sapiens), sequence (P40261 whole entry, looked up): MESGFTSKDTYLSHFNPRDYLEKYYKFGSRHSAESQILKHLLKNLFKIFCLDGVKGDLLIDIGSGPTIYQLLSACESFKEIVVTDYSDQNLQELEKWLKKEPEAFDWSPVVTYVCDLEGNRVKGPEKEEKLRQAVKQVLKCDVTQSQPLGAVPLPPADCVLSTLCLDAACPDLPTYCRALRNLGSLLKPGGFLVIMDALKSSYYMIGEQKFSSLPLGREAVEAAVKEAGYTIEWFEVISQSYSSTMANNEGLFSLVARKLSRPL

Consider `O=C1NC(=O)/C(=C/c2ccc(-c3ccc(F)cc3O)o2)S1`, for which the values for the Potency in [1] and in [4] were 55.9 µM (active) and 9.87 µM (active), respectively. The Potency result in assay [2] and in assay [3] was “inactive” throughout.

Consider `N.N.N.N.N.N.N.N.N.N.N.N.N.N.O.O.[Ru+4].[Ru+5].[Ru+5]`, for which the values for the activity in [5], in assay [7] and in assay [8] were -14.7%, -45.3% and -7.59%, respectively. Also, the Potency in [6] was 30.6 µM (active).

As to `C[N+]1(C)[C@@H]2CC(OC(=O)[C@H](CO)c3ccccc3)C[C@H]1[C@@H]1O[C@@H]12` (stereo partly drawn), the Potency entry in assay [9] and in assay [10] was “inactive” throughout.

With `Cc1ccc2c(n1)Oc1ccc(C(C)C(=O)OCC(=O)N(C)C)cc1C2` (stereo not drawn), the Potency entry in assay [9] and in assay [10] was “inactive” in each case.

As for `CC1(C)[C@@H](O[C@H]2O[C@H](C(=O)O)[C@@H](O)[C@H](O)[C@H]2O[C@@H]2O[C@H](C(=O)O)[C@@H](O)[C@H](O)[C@H]2O)CC[C@]2(C)[C@H]3C(=O)C=C4[C@@H]5C[C@@](C)(C(=O)O)CC[C@]5(C)CC[C@@]4(C)[C@]3(C)CC[C@@H]12`, the Potency result in [9] and in [10] was “inactive” throughout.

On to `CCCSc1ccc2nc(NC(=O)OC)[nH]c2c1`, for which the Potency in assay [9] was 0.422 µM (active); in [10], 0.266 µM (active).

In the case of `CO[C@@]1(NC(=O)Cc2cccs2)C(=O)N2C(C(=O)O)=C(COC(N)=O)CS[C@@H]21`, the Potency result in assay [9] and in assay [10] was “inactive” in each case.

`O=C(O)CC1CC(c2ccccc2)=NO1` (stereo not drawn): the Potency result in assay [9] and in assay [10] was “inactive” in each case.

As to `COC(=O)Nc1nc2ccc(C(=O)C3CC3)cc2[nH]1`, the Potency in assay [9] is 0.376 µM (active); in assay [10], 0.266 µM (active).

Take `CN(C)CCn1nnnc1SCC1=C(C(=O)O)N2C(=O)[C@@H](NC(=O)Cc3csc(N)n3)[C@H]2SC1`: the Potency entry in [9] and in [10] was “inactive” in each case.

As to `O=C(O)[C@H](CC(=O)N1C[C@H]2CCCC[C@H]2C1)Cc1ccccc1`, the Potency result in assay [9] and in [10] was “inactive” in each case.

On to `O=C(/C=C/c1ccc(O)cc1)c1ccc(O)cc1O`, for which the figures for the Potency in assay [9] and in assay [10] were 8.33 µM (active) and 5.25 µM (active), respectively.

Take `O=C(OCc1ccccc1)c1ccccc1`: the Potency entry in assay [9] and in assay [10] was “inactive” in each case.

`CCOC(=O)c1ccccc1O`: the Potency entry in assay [9] and in [10] was “inactive” in each case.

On to `CC[C@H]1OC(=O)[C@H](C)[C@@H](O[C@H]2C[C@@](C)(OC)[C@@H](O)[C@H](C)O2)[C@H](C)[C@@H](O[C@@H]2O[C@H](C)C[C@H](N(C)C)[C@H]2O)[C@](C)(O)C[C@@H](C)C(=O)[C@H](C)[C@@H](O)[C@]1(C)O`, for which the Potency result in [9] and in assay [10] was “inactive” throughout.

Take `COc1cccc2c1C(=O)c1c(O)c3c(c(O)c1C2=O)C[C@@](O)(C(=O)CO)C[C@@H]3O[C@H]1C[C@H](N)[C@H](O[C@@H]2CCCCO2)[C@H](C)O1`: the Potency in assay [9] was 0.0067 µM (active); in assay [10], 0.0038 µM (active).

As for `[O-][n+]1ccccc1SSc1cccc[n+]1[O-]`, the figures for the Potency in assay [9] and in assay [10] were 0.082 µM (active) and 0.103 µM (active), respectively.

With `CCCCCCCCCCCC(=O)[O][Sn]([CH2]CCC)([CH2]CCC)[O]C(=O)CCCCCCCCCCC`, the Potency result in [9] and in [10] was “inactive” throughout.

Turning to `N#C/C(=C\c1ccc(O)c(O)c1)C(=O)NCc1ccccc1`, the Potency is 9.2 µM (active) and 13.2 µM (active) in assay [9]; 9.2 µM (active) and 11.8 µM (active) in assay [10].

Consider `Cc1ccc(C(=O)c2ccc(CC(=O)O)n2C)cc1`, for which the Potency entry in assay [9] and in assay [10] was “inactive” each time.

In the case of `CN(C)c1nc2c(Br)c(Br)c(Br)c(Br)c2[nH]1`, the values for the Potency in assay [9] and in [10] were 14.6 µM (active) and 10.3 µM (active), respectively.

For `O=C(O)/C=C\C(=O)O`, the Potency result in assay [9] and in assay [10] was “inactive” throughout.

On to `O=C(Nc1ccc2[nH]ncc2c1)C1CCC1`, for which the Potency entry in [9] and in assay [10] was “inactive” in each case.

On to `CC1(C)S[C@@H]2[C@H](NC(=O)[C@H](N)c3ccccc3)C(=O)N2[C@H]1C(=O)O`, for which the Potency entry in [9] and in assay [10] was “inactive” in each case.

With `Cc1[nH]cnc1CN1CCc2c(c3ccccc3n2C)C1=O`, the Potency entry in assay [9] and in assay [10] was “inactive” each time.

Consider `Cc1ccc(O)c(-n2nc3ccccc3n2)c1`, for which the Potency entry in [9] and in assay [10] was “inactive” each time.

As for `c1ccc2sc(SN3CCOCC3)nc2c1`, the Potency result in assay [9] and in assay [10] was “inactive” throughout.

With `CC(=O)O[C@H]1C[C@@]2(C)[C@@H](C[C@@H](O)[C@H]3[C@@]4(C)CC[C@@H](O)[C@@H](C)[C@@H]4CC[C@@]32C)/C1=C(\CCC=C(C)C)C(=O)O`, the Potency entry in assay [9] and in [10] was “inactive” in each case.

Take `Cc1c(N)c(=O)n(-c2ccccc2)n1C`: the Potency result in assay [9] and in assay [10] was “inactive” throughout.

Turning to `CCC1C(=O)OCC1Cc1cncn1C` (stereo not drawn), the Potency entry in [9] and in assay [10] was “inactive” in each case.

As to `Oc1c(Br)cc(Br)c2cccnc12`, the Potency in assay [9] was 3.76 µM (active); in assay [10], 3.35 µM (active).

Consider `COc1cc(NC(C)CCCN)c2ncccc2c1` (stereo not drawn), for which the Potency in assay [9] is 6.68 µM (active); in assay [10], 5.31 µM (active).

On to `COc1ccc(/C=C/C(=O)Nc2ccccc2C(=O)O)cc1OC`, for which the Potency result in [9] and in assay [10] was “inactive” in each case.

Consider `O=C(CCN1CCN(CCO)CC1)N1c2ccccc2Sc2ccc(C(F)(F)F)cc21`, for which the Potency entry in assay [9] and in assay [10] was “inactive” in each case.

Turning to `COc1ccnc2c1CCCCC2S(=O)c1nc2ccccc2[nH]1` (stereo not drawn), the Potency result in assay [9] and in assay [10] was “inactive” each time.

For the molecule `O=C(O)Cc1ccc2c(c1)C(=O)c1ccccc1CO2`, the Potency entry in [9] and in [10] was “inactive” throughout.

Take `O=c1[nH]c2ccccc2n1CCCN1CCN(C(c2ccccc2)c2ccccc2)CC1`: the Potency in [9] and in assay [10] was 23.7 µM (active) throughout.

For the molecule `O=Cc1ccc(O)c(O)c1O`, the Potency in [10] is 16.8 µM (active).

Regarding `Nc1nc2ccc([N+](=O)[O-])cc2s1`, the Potency in assay [9] is 21.7 µM (active); in [10], 19.3 µM (active).

Regarding `CCCCN(CC)c1nc(C)nc2c1c(C)cn2-c1c(C)cc(C)cc1C`, the Potency result in assay [10] is “inactive”.

With `COC(=O)C1=C(C)NC(C)=C(C(=O)OCC(C)C)C1c1ccccc1[N+](=O)[O-]` (stereo not drawn), the Potency in assay [10] is 26.6 µM (active).

For the molecule `O=C(O)c1cc([N+](=O)[O-])ccc1NCCCc1ccccc1`, the Potency result in assay [1], in [2] and in assay [3] was “inactive” throughout.

For the molecule `CC(C)OC(=O)c1cc(C(=O)OC(C)C)cc([N+](=O)[O-])c1`, the Potency result in assay [9] and in [10] was “inactive” in each case.

For `N#C/C(=C\c1ccc(O)c(O)c1)C(=O)NCCCc1ccccc1`, the Potency in [9] is 14.6 µM (active); in assay [10] it was 16.4 µM (active); in assay [1], 15.7 µM (active). Besides, the Potency entry in [2] and in assay [3] was “inactive” each time.
